Results taken from PubChem BioAssay AID743157 (Broad Institute, 2013).
Values without a mark were called inactive. The source made the active and inactive calls.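 How the source made its calls: active means cell killing, with a fitted active concentration at or below twice the top valid dose tested; inconclusive means flat fit with 30 to 70 percent signal loss, or poor fit; inactive means effect in the rising direction, plus the rest.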

experiment: viability loss in A549 lung cancer cells – cell-based, CellTiter-Glo luminescence, dry powder, set 4, cytotoxicity control, dose response (AID 743157); conditions: CellTiter-Glo ATP luminescence, 72 h; series mostly up to 50 µM; activity change, negative = cytotoxicity: at the top concentration

Structure (SMILES)	activity change, negative = cytotoxicity	outcome
Cc1c(C(=O)O)sc2nc(/C=C/c3ccncc3)[nH]c(=O)c12	8.31%	–
Cc1c(C(=O)O)sc2nc(/C=C/c3ccc4cc[nH]c4c3)[nH]c(=O)c12	-3.79%	–
Cc1c(C(=O)O)sc2nc(/C=C/c3cnc4ccccc4c3)[nH]c(=O)c12	-0.773%	–
Cc1c(C(=O)O)sc2nc(/C=C/c3cc4ccccc4cn3)[nH]c(=O)c12	12.1%	–
Cc1c(C(=O)O)sc2nc(/C=C/c3cccnc3)[nH]c(=O)c12	-5.2%	–
Cc1c(C(=O)O)sc2nc(/C=C/c3cccc(N4CCNCC4)c3)[nH]c(=O)c12	-8.12%	–
Cc1c(C(=O)O)sc2nc(CCc3cccc(O)c3)[nH]c(=O)c12	13.1%	–
Cc1c(C(=O)O)sc2nc(/C=C/c3ccccc3O)[nH]c(=O)c12	-4.23%	–
Cc1c(C(=O)O)sc2nc(/C=C/c3cccc([N+](=O)[O-])c3)[nH]c(=O)c12	-5.5%	–
Cc1c(C(=O)O)sc2nc(/C=C/c3cccc(C(N)=O)c3)[nH]c(=O)c12	1.96%	–
Cc1c(C(=O)O)sc2nc(/C=C/c3ccccn3)[nH]c(=O)c12	-3.16%	–
Cc1c(C(=O)O)sc2nc(/C=C/c3ccc4ccccc4c3)[nH]c(=O)c12	3.4%	–
Cc1c(C(=O)O)sc2nc(/C=C/c3ccc4[nH]ccc4n3)[nH]c(=O)c12	6.14% [at 12 µM]	–
Cc1c(C(=O)O)sc2nc(/C=C/c3cccc(=O)[nH]3)[nH]c(=O)c12	-1.12%	–
Cc1c(C(=O)O)sc2nc(/C=C/c3cccc(N)c3)[nH]c(=O)c12	-1.1%	–
Cc1c(C(=O)O)sc2nc(/C=C/c3cccc(C(=O)O)c3)[nH]c(=O)c12	6.57%	–
Cc1c(C(=O)O)sc2nc(/C=C/c3cccc(N4CCOCC4)n3)[nH]c(=O)c12	6.58%	–
Cc1c(C(=O)O)sc2nc(/C=C/c3cccnc3N)[nH]c(=O)c12	-7.98% [at 12 µM]	–
Cc1c(C(=O)O)sc2nc(/C=C/c3cccc(OC(F)(F)F)c3)[nH]c(=O)c12	-1.89%	–
COc1cccc(/C=C/c2nc3sc(C(=O)O)c(C)c3c(=O)[nH]2)c1	-9.5%	–
Cc1c(C(=O)O)sc2nc(/C=C/c3cccc(F)c3)[nH]c(=O)c12	4.97%	–
Cc1c(C(=O)O)sc2nc(/C=C/C=C/c3ccccc3)[nH]c(=O)c12	11.2%	–
Cc1c(C(=O)O)sc2nc(/C=C/c3ccc4[nH]ccc4c3)[nH]c(=O)c12	0.34%	–
Cc1c(C(=O)O)sc2nc(/C=C/c3cccc(C(F)(F)F)c3)[nH]c(=O)c12	-8.26%	–
Cc1c(C(=O)O)sc2nc(/C=C/c3ccnc4ccccc34)[nH]c(=O)c12	-1.47%	–
Cc1c(C(=O)O)sc2nc(/C=C/c3ccc(N)nc3)[nH]c(=O)c12	-0.971%	–
Cc1c(C(=O)O)sc2nc(/C=C/C3CC3)[nH]c(=O)c12	9.01%	–
Cc1c(C(=O)O)sc2nc(/C=C/c3cccc(O)c3)[nH]c(=O)c12	–	inactive
Cc1c(C(=O)O)sc2nc(/C=C/c3ccc(O)cn3)[nH]c(=O)c12	4.16% [at 1.2 µM]	–
Cc1c(C(=O)O)sc2nc(/C=C/c3ccccc3)[nH]c(=O)c12	-3.23%	–
